# The entries come from a sample that favours the strongest signals as a whole.
# B1: LecB PA14 (Pseudomonas aeruginosa) (protein)
# chain: MATQGVFTLPANTQFGVTAFANSAGTQTVNVQVNNETVATFTGQSTNNAIIGSKVLNSGGGGKVQILVSVNGRSSDLVSAQVILANELNFALVGSEDSTDNDYNDAVVVINWPLG
# Legend:
# Assay in all cases: glycan array binding signal (z-score within array); higher = stronger binding
# Settings in all cases: glycan notation: IUPAC condensed, linker removed
# [1] = molecular target: Fuc(a1-2)Gal(b1-3)GalNAc(a1-3)[Fuc(a1-2)]Gal(b1-4)GlcNAc
# Method in brief: (§1)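 Glycan array data were curated from 3228 arrays in the Consortium for Functional Glycomics database and kept only where the protein sequence was available. Glycan names were converted to IUPAC-condensed notation, and columns mapping to the same glycan were averaged. The binding signal is a within-array Z-score, averaged across arrays of the same protein sequence at different concentrations or buffers and across linkers. Negative Z-scores can be read as non-binding.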
# [2] = molecular target: Fuc(a1-2)Gal(b1-3)GlcNAc(b1-3)GalNAc
# Method in brief: as §1
# [3] = molecular target: Fuc(a1-2)Gal(b1-3)GlcNAc(b1-3)[Neu5Ac(a2-6)Gal(b1-4)GlcNAc(b1-6)]Gal(b1-4)Glc
# Method in brief: as §1
# [4] = molecular target: Fuc(a1-2)Gal(b1-3)[Fuc(a1-4)]GlcNAc
# Method in brief: as §1
# [5] = molecular target: Fuc(a1-2)Gal(b1-4)GlcNAc(b1-2)Man(a1-3)[Fuc(a1-2)Gal(b1-4)GlcNAc(b1-2)Man(a1-6)]Man(b1-4)GlcNAc(b1-4)[Fuc(a1-6)]GlcNAc
# Method in brief: as §1
# [6] = molecular target: Fuc(a1-2)Gal(b1-4)GlcNAc(b1-2)[Fuc(a1-2)Gal(b1-4)GlcNAc(b1-4)]Man(a1-3)[Fuc(a1-2)Gal(b1-4)GlcNAc(b1-2)Man(a1-6)]Man(b1-4)GlcNAc(b1-4)GlcNAc
# Method in brief: as §1
# [7] = molecular target: Fuc(a1-2)Gal(b1-4)GlcNAc(b1-3)Gal(b1-4)GlcNAc(b1-2)Man(a1-3)[Fuc(a1-2)Gal(b1-4)GlcNAc(b1-3)Gal(b1-4)GlcNAc(b1-2)Man(a1-6)]Man(b1-4)GlcNAc(b1-4)GlcNAc
# Method in brief: as §1
# [8] = molecular target: Fuc(a1-2)Gal(b1-4)GlcNAc6S
# Method in brief: as §1
# [9] = molecular target: Fuc(a1-2)Gal(b1-4)[Fuc(a1-3)]GlcNAc(b1-3)Gal(b1-4)[Fuc(a1-3)]GlcNAc
# Method in brief: as §1
# [10] = molecular target: Fuc(a1-2)Gal(b1-4)[Fuc(a1-3)]GlcNAc(b1-3)Gal(b1-4)[Fuc(a1-3)]GlcNAc(b1-3)Gal(b1-4)[Fuc(a1-3)]GlcNAc
# Method in brief: as §1
# Fuc(a1-2)[Gal(a1-3)]Gal = molecular target: Fuc(a1-2)[Gal(a1-3)]Gal
# Method in brief: as §1
# [11] = molecular target: Fuc(a1-2)[Gal(a1-3)]Gal(b1-3)GlcNAc(b1-6)GalNAc
# Method in brief: as §1
# [12] = molecular target: Fuc(a1-2)[Gal(a1-3)]Gal(b1-4)GlcNAc
# Method in brief: as §1
# [13] = molecular target: Fuc(a1-2)[GalNAc(a1-3)]Gal(b1-3)GlcNAc(b1-6)GalNAc
# Method in brief: as §1
# [14] = molecular target: Fuc(a1-2)[GalNAc(a1-3)]Gal(b1-4)GlcNAc(b1-3)Gal(b1-4)GlcNAc(b1-3)Gal(b1-4)GlcNAc
# Method in brief: as §1
# [15] = molecular target: Fuc(a1-3)[Gal(b1-4)]GlcNAc(b1-3)Gal(b1-4)[Fuc(a1-3)]GlcNAc(b1-3)Gal(b1-4)[Fuc(a1-3)]GlcNAc
# Method in brief: as §1
# [16] = molecular target: Fuc(a1-3)[GalNAc(b1-4)]GlcNAc
# Method in brief: as §1
# Gal(a1-3)Gal = molecular target: Gal(a1-3)Gal
# Method in brief: as §1
# [17] = molecular target: Gal(a1-3)Gal(b1-3)[Fuc(a1-4)]GlcNAc(b1-2)Man(a1-3)[Gal(a1-3)Gal(b1-3)[Fuc(a1-4)]GlcNAc(b1-2)Man(a1-6)]Man(b1-4)GlcNAc(b1-4)GlcNAc
# Method in brief: as §1
# Gal(a1-4)Gal(b1-4)Glc = molecular target: Gal(a1-4)Gal(b1-4)Glc
# Method in brief: as §1
# [18] = molecular target: Gal(a1-4)Gal(b1-4)GlcNAc(b1-3)Gal(b1-4)Glc
# Method in brief: as §1
# Gal(b1-3)Gal(b1-4)GlcNAc = molecular target: Gal(b1-3)Gal(b1-4)GlcNAc
# Method in brief: as §1
# [19] = molecular target: Gal(b1-3)GalNAc(a1-3)[Fuc(a1-2)]Gal(b1-4)Glc
# Method in brief: as §1
# [20] = molecular target: Gal(b1-3)GlcNAc(b1-2)Man(a1-3)[Gal(b1-3)GlcNAc(b1-2)Man(a1-6)]Man(b1-4)GlcNAc(b1-4)[Fuc(a1-6)]GlcNAc
# Method in brief: as §1
# [21] = molecular target: Gal(b1-3)GlcNAc(b1-2)Man(a1-3)[GlcNAc(b1-4)][Gal(b1-3)GlcNAc(b1-2)Man(a1-6)]Man(b1-4)GlcNAc(b1-4)GlcNAc
# Method in brief: as §1
# Gal(b1-4)GlcNAc(b1-2)Man = molecular target: Gal(b1-4)GlcNAc(b1-2)Man
# Method in brief: as §1
# [22] = molecular target: Gal(b1-4)GlcNAc(b1-2)Man(a1-3)[GlcNAc(b1-2)Man(a1-6)]Man(b1-4)GlcNAc(b1-4)GlcNAc
# Method in brief: as §1
# [23] = molecular target: Gal(b1-4)GlcNAc(b1-3)Gal(b1-3)GalNAc
# Method in brief: as §1
# Gal3S6S(b1-4)GlcNAc = molecular target: Gal3S6S(b1-4)GlcNAc
# Method in brief: as §1
# [24] = molecular target: GalNAc(b1-4)GlcNAc(b1-3)GalNAc(b1-4)GlcNAc
# Method in brief: as §1
# GlcA(b1-3)Gal = molecular target: GlcA(b1-3)Gal
# Method in brief: as §1
# [25] = molecular target: GlcNAc(a1-4)Gal(b1-4)GlcNAc(b1-3)Gal(b1-4)Glc
# Method in brief: as §1
# [26] = molecular target: GlcNAc(b1-2)Man(a1-3)[GlcNAc(b1-4)][GlcNAc(b1-2)Man(a1-6)]Man(b1-4)GlcNAc(b1-4)GlcNAc
# Method in brief: as §1
# [27] = molecular target: GlcNAc(b1-2)[GlcNAc(b1-6)]Man(a1-6)[GlcNAc(b1-2)Man(a1-3)]Man(b1-4)GlcNAc(b1-4)[Fuc(a1-6)]GlcNAc
# Method in brief: as §1
# [28] = molecular target: GlcNAc(b1-3)Gal(b1-4)GlcNAc(b1-3)Gal(b1-4)GlcNAc(b1-2)Man(a1-3)[GlcNAc(b1-3)Gal(b1-4)GlcNAc(b1-3)Gal(b1-4)GlcNAc(b1-2)Man(a1-6)]Man(b1-4)GlcNAc(b1-4)GlcNAc
# Method in brief: as §1
# GlcNAc(b1-3)Man = molecular target: GlcNAc(b1-3)Man
# Method in brief: as §1
# Kdn(a2-3)Gal(b1-4)GlcNAc = molecular target: Kdn(a2-3)Gal(b1-4)GlcNAc
# Method in brief: as §1
# [29] = molecular target: Man(a1-2)Man(a1-3)[Man(a1-2)Man(a1-6)]Man(a1-6)[Man(a1-2)Man(a1-2)Man(a1-3)]Man
# Method in brief: as §1
# [30] = molecular target: Neu5Ac(a2-3)Gal(b1-3)GalNAc
# Method in brief: as §1
# [31] = molecular target: Neu5Ac(a2-3)Gal(b1-3)[Fuc(a1-4)]GlcNAc(b1-3)Gal(b1-3)[Fuc(a1-4)]GlcNAc
# Method in brief: as §1
# [32] = molecular target: Neu5Ac(a2-3)Gal(b1-3)[Neu5Ac(a2-6)]GalNAc
# Method in brief: as §1
# [33] = molecular target: Neu5Ac(a2-3)Gal(b1-4)GlcNAc(b1-3)Gal(b1-4)GlcNAc(b1-3)[Neu5Ac(a2-3)Gal(b1-4)GlcNAc(b1-3)Gal(b1-4)GlcNAc(b1-6)]GalNAc
# Method in brief: as §1
# [34] = molecular target: Neu5Ac(a2-3)Gal(b1-4)GlcNAc(b1-3)[Neu5Ac(a2-3)Gal(b1-4)GlcNAc(b1-6)]GalNAc
# Method in brief: as §1
# [35] = molecular target: Neu5Ac(a2-3)Gal(b1-4)[Fuc(a1-3)]GlcNAc(b1-6)[Neu5Ac(a2-3)Gal(b1-3)]GalNAc
# Method in brief: as §1
# [36] = molecular target: Neu5Ac(a2-3)Gal(b1-4)[Fuc(a1-3)]GlcNAc6S
# Method in brief: as §1
# [37] = molecular target: Neu5Ac(a2-3)GalNAc(b1-4)GlcNAc
# Method in brief: as §1
# [38] = molecular target: Neu5Ac(a2-6)Gal(b1-4)GlcNAc
# Method in brief: as §1
# [39] = molecular target: Neu5Ac(a2-6)Gal(b1-4)GlcNAc(b1-2)Man(a1-3)[Neu5Ac(a2-3)Gal(b1-4)GlcNAc(b1-2)Man(a1-6)]Man(b1-4)GlcNAc(b1-4)GlcNAc
# Method in brief: as §1
binder,measurement,setting,value
B1,glycan array binding signal (z-score),[1],0.586
same,glycan array binding signal (z-score),[2],0.422
same,glycan array binding signal (z-score),[3],0.308
same,glycan array binding signal (z-score),[4],2.93
same,glycan array binding signal (z-score),[5],2.75
same,glycan array binding signal (z-score),[6],4.68
same,glycan array binding signal (z-score),[7],7.45
same,glycan array binding signal (z-score),[8],-0.469
same,glycan array binding signal (z-score),[9],10.2
same,glycan array binding signal (z-score),[10],7.29
same,glycan array binding signal (z-score),Fuc(a1-2)[Gal(a1-3)]Gal,-0.002
same,glycan array binding signal (z-score),[11],-0.543
same,glycan array binding signal (z-score),[12],-0.7
same,glycan array binding signal (z-score),[13],-0.191
same,glycan array binding signal (z-score),[14],-0.182
same,glycan array binding signal (z-score),[15],4.17
same,glycan array binding signal (z-score),[16],5.42
same,glycan array binding signal (z-score),Gal(a1-3)Gal,-0.72
same,glycan array binding signal (z-score),[17],2.54
same,glycan array binding signal (z-score),Gal(a1-4)Gal(b1-4)Glc,-0.633
same,glycan array binding signal (z-score),[18],0.061
same,glycan array binding signal (z-score),Gal(b1-3)Gal(b1-4)GlcNAc,-0.517
same,glycan array binding signal (z-score),[19],-0.227
same,glycan array binding signal (z-score),[20],0.647
same,glycan array binding signal (z-score),[21],0.447
same,glycan array binding signal (z-score),Gal(b1-4)GlcNAc(b1-2)Man,-0.837
same,glycan array binding signal (z-score),[22],0.016
same,glycan array binding signal (z-score),[23],-0.179
same,glycan array binding signal (z-score),Gal3S6S(b1-4)GlcNAc,-0.745
same,glycan array binding signal (z-score),[24],-0.272
same,glycan array binding signal (z-score),GlcA(b1-3)Gal,0.136
same,glycan array binding signal (z-score),[25],-0.506
same,glycan array binding signal (z-score),[26],-0.629
same,glycan array binding signal (z-score),[27],-0.125
same,glycan array binding signal (z-score),[28],0.43
same,glycan array binding signal (z-score),GlcNAc(b1-3)Man,-0.123
same,glycan array binding signal (z-score),Kdn(a2-3)Gal(b1-4)GlcNAc,-0.618
same,glycan array binding signal (z-score),[29],5.22
same,glycan array binding signal (z-score),[30],-0.314
same,glycan array binding signal (z-score),[31],3.3
same,glycan array binding signal (z-score),[32],-0.618
same,glycan array binding signal (z-score),[33],-0.427
same,glycan array binding signal (z-score),[34],-0.521
same,glycan array binding signal (z-score),[35],-0.054
same,glycan array binding signal (z-score),[36],0.335
same,glycan array binding signal (z-score),[37],-0.298
same,glycan array binding signal (z-score),[38],-0.39
same,glycan array binding signal (z-score),[39],-0.741

# — the supplement of paper PMC8728848
